Screens deposited in PubChem BioAssay by Center for Chemical Genomics, University of Michigan.
Dicer inh: inhibitors of Dicer pre-microRNA processing, primary screen, biochemical, cat-ELCCA, chemiluminescence; z-score at 25 µM; cat-ELCCA pre-miR-21 Dicer processing; active compounds read high; actives 6% (n = 47,000); Endoribonuclease Dicer (Homo sapiens), Q9UPY3; in the data active = z-score above about 3, passing the limit was not always enough;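 also: higher signal means more uncleaved substrate so more Dicer inhibition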
Numbers stand for hits; n = inactive; ! = a repeat was not active. The sample as a whole holds a higher share of hits than the screen did.

SMILES	Dicer inh
Cc1cc(Cl)c(OC(=O)c2ccc(Cl)cc2Cl)c(Cl)c1	n
COc1ccc(/C(O)=C2\C(=O)C(=O)N(CCCn3ccnc3)C2c2ccc(Br)cc2)cc1 (centres undefined)	n
CC(C(=O)O)N1C(=O)C2CCCCC2C1=O (centres undefined)	n
CC(C)(C)c1csc(NS(=O)(=O)c2ccc(Cl)cc2)n1	n
O=C(Nc1ccc(Cl)cc1)C1CC(=O)N(CCc2ccc(Cl)cc2)C1 (centres undefined)	n
COC(=O)/C(C#N)=C\C=C\c1ccccc1	n
O=C(NCCCN1CCN(Cc2ccccc2)CC1)c1cn2cc(C(F)(F)F)cc(Cl)c2n1	n
CSC1=N/C(=C\c2ccccc2Cl)C(=O)N1Cc1ccc(Cl)cc1	n
O=C(Nc1ccc(Cl)cc1)OCCSCc1ccc2nc(C(F)(F)F)ccc2c1	n
C=CCN1C(=O)C(O)(CC(=O)c2ccc3c(c2)OCCO3)c2ccccc21 (centres undefined)	n
O=[N+]([O-])c1cccnc1NCc1ccccn1	n
O=C(COC(=O)c1ccc(C(O)c2ccccc2)cc1)c1ccccc1 (centres undefined)	4
O=C1CC(c2ccccc2Cl)Sc2ccccc2N1 (centres undefined)	n
COc1cccc2ccc(=O)n(C)c12	n
N#Cc1c(-c2ccncc2)[nH]c(=S)[nH]c1=O	3.6
COc1ccc2[nH]c(C)c(CN3CCCC3)c(=O)c2c1	n
COc1ccc(Nc2n[nH]c3c2CCc2ccccc2-3)cc1	n
O=C1CC(c2ccccc2Cl)Cc2nc(NCCc3ccccc3)ncc21 (centres undefined)	n
CC(=O)Nc1ccc(Br)cc1C(=O)c1nnc(N)s1	n
O=c1c2c(nc(NCCCO)n1-c1ccccc1)-c1ccccc1CC21CCCC1	n
COc1ccc(S(=O)(=O)N2CCN(Cc3cc(OC)ccc3OC)CC2)cc1	n
CCc1c(C)nc(SCc2ccc(C)cc2)c(C#N)c1C	n
CC1(C)CC(=O)C=C(SCC(=O)Nc2cc(C(F)(F)F)cc(C(F)(F)F)c2)S1	n
O=C(C1=C(O)C(=O)N(CCCn2ccnc2)C1c1cccnc1)c1cccs1 (centres undefined)	3.06
O=C(c1cccc([N+](=O)[O-])c1)c1cc2cc(Br)cc(Br)c2o1	n
SMILES	Dicer inh
Cc1ccc(C)c(NC(=O)C2Sc3nnc(C)n3NC2c2ccc(Cl)cc2)c1 (centres undefined)	n
COc1cc(C2SCCS2)cc(Br)c1OC(=O)NC(=O)c1c(F)cccc1F	n
O=C(Cn1c(=O)oc2ccccc21)Nc1nnc(SCC(=O)c2ccccc2)s1	n
CC(C)(C)OC(=O)NC(Cc1ccccc1)C(N)=O (centres undefined)	n
Cc1cc(=O)oc2cc(OS(=O)(=O)c3cc(C(F)(F)F)cc(C(F)(F)F)c3)c(Cl)cc12	4.2
Oc1ccccc1C1CCCCC1c1ccccc1 (centres undefined)	4.7
O=C(Nc1ncn[nH]1)c1cc2ccccc2o1	4.93
Cc1ccc(S(=O)(=O)Nc2ccc(C)cc2C)cc1	n
O=C(NC1CCCC1)c1cc2n(n1)C(C(F)(F)F)CC(c1ccccc1)N2 (centres undefined)	n
CSC(N)=Nc1ccc(Cl)cc1	3.04!
O=S(=O)(CS(=O)(=O)Nc1nc2ccc(Cl)cc2s1)Nc1nc2ccc(Cl)cc2s1	n
CSC(N)=Nc1ccc(Cl)c(Cl)c1	n
O=C(NC(=O)c1ccc(C(F)(F)F)cc1)NN1CCCCCC1	n
CN(C)CCOC(=O)c1cc2ccccc2o1	n
O=C(NC(=S)Nc1ccccc1Cl)c1cnn2c(C(F)(F)F)cc(C(F)(F)F)nc12	n
CC1CCCC(C)N1S(=O)(=O)c1ccc(NC2=NS(=O)(=O)c3ccccc32)cc1 (centres undefined)	n
COC(=O)C1=C(C(=O)OC)SC(=C2C(=S)C(C)(C)Nc3ccc(OC)cc32)S1	n
O=C(NCc1ccc2c(c1)CCO2)c1ccc2nsnc2c1	n
Cn1c(Sc2ccc(C(F)(F)F)cc2[N+](=O)[O-])nnc1-c1csc2ccc(Cl)cc12	n
COc1ccc(C2N(S(=O)(=O)c3ccccc3)CCN2S(=O)(=O)c2ccccc2)cc1	n
CC(C)(C)SCCNC(=O)C(C)(C)S(=O)(=O)c1ccc(C(F)(F)F)cn1	n
CN1CC=C(/C=C/c2ccccc2)CC1	3.8
CCN(CC)CCn1c(=O)c(Cc2ccc(OC)cc2)nc2ccccc21	n
Cc1cc(C)nc(SCC(=O)Nc2ccc(Br)cc2)n1	n
Cc1ccc(C(C)C)c(OCCN2C(=O)C(=O)c3cc(C)ccc32)c1	n
SMILES	Dicer inh
COc1ccc(N2C(=O)CC(N3CCCCC3)C2=O)cc1 (centres undefined)	n
CN1C(=O)C(O)(CC(=O)c2ccc(Cl)cc2)c2ccccc21 (centres undefined)	3.9
CC(C)(C)SCCN=C(Nc1ccc(Cl)cc1)c1ccccc1Cl	n
O=[N+]([O-])c1cc(Cl)c(-n2cccc2)c(Cl)c1	n
CCOC(=O)C(C)Oc1ccc(C)c(NC(=O)c2ccc(Cl)cc2[N+](=O)[O-])c1 (centres undefined)	n
Cc1cccc(C)c1NC(=O)c1snnc1C	n
C[C@H](CCC(=O)O)C1CC[C@H]2C3CCC4C[C@H](O)CCC4(C)C3C[C@H](O)C12C (some centres undefined)	n
Cc1ccc2ncc(NC(=O)c3ccc(F)cc3)c(=O)n2c1	n
COCCn1c2c(c(=O)[nH]c1=O)C(c1cccc(Cl)c1)C1=C(N2)c2ccccc2C1=O (centres undefined)	n
Cn1c(=O)c2c(ncn2CC(=O)N2CCOCC2)n(C)c1=O	n
N#Cc1nc(-c2ccccc2)oc1NCc1ccccc1	6.36
O=C(CSc1nnc2c(n1)[nH]c1ccccc12)N1CCCc2ccccc21	n
Cc1onc(-c2ccccc2Cl)c1C(=O)N=S(C)(C)=O	n
COCc1nnc(NC(=O)COc2ccc(Cl)cc2)s1	n
Cc1c(NS(=O)(=O)c2cn(C)cn2)c(=O)n(-c2ccccc2)n1C	6
COc1ccc(C(=O)Oc2cccc3cccnc23)cc1Cl	4.4
CS(=O)(=O)NCCc1ccncc1	n
CC(C)c1ccc(N2C(=O)C3C4C=CC(CC4)C3C2=O)cc1 (centres undefined)	3.5
CCN(CC)c1ccc(/C=C2\N=C(SC)SC2=O)cc1	n
Cc1sc2nc(-c3ccccc3)oc(=O)c2c1C	n
Nc1ccc(CCc2nc3ccccc3o2)cc1	6.61
Cc1ccc(Cl)c2c1NC(=O)C2(O)c1c[nH]c2ccccc12 (centres undefined)	n
CC1=Nc2ccccc2-c2nnc(SCc3ccc(C)cc3)nc2O1	n
Cc1nn(-c2ccccc2)c(C)c1C(=O)O	8.4
COc1cccc(C2(O)CCSc3ccccc32)c1 (centres undefined)	n
COC(=O)c1ccc(C2C3=C(Nc4c2c(=O)[nH]c(=O)n4C)c2ccccc2C3=O)cc1 (centres undefined)	n
Cn1c(-c2ccccc2)cn2cc(-c3ccccc3)nc12	n
COc1ccc(OC)c(CN2CCN(Cc3ccncc3)CC2)c1	n
